Compound activity (PubChem BioAssay)
An excerpt weighted towards active compounds, which were near 4% of everything screened.
NLRP3 yeast inh – blocks the NALP3 inflammasome reconstituted in yeast. actives 0.39% (n = 330,000). inhibition, % at 10 µM. Yeast reconstituted NLRP3/ASC/caspase-1, beta-gal luminescence, 24 h;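 active = inhibition of 50% or more; inactive = inhibition below 50%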;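 also: plate controls were induced DMSO wells for no effect and uninduced yeast grown without galactose for full effect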
tim10-1 inh – tim10-1 yeast growth inhibition | S. cerevisiae tim10-1 ts strain growth, BacTiter-Glo, 24 h | inhibition, % at 20 µM | actives 2.2% (n = 330,000) | AID 463190;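 active = inhibition of at least 40%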;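 also: mutant grown at 25 °C; 0% = DMSO wells with yeast and 100% = wells holding no yeast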
TIM10 inh – TIM10 yeast growth inhibition | actives 1.4% (n = 330,000) | S. cerevisiae TIM10 strain growth, BacTiter-Glo luminescence, 24 h | AID 463195 | inhibition, % at 10 µM;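 active = inhibition of 40% or more at the single tested concentration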;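 also: wild-type TIM10 isogenic control strain grown at permissive 25 °C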
tim23-1 inh – tim23-1 yeast growth inhibition. actives 1.3% (n = 330,000). AID 463212. inhibition, % at 20 µM. S. cerevisiae tim23-1 growth, BacTiter-Glo luminescence, 24 h;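 active = growth inhibition of the mutant yeast at or above 50%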;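 also: temperature-sensitive mutant grown at 25 °C; plate controls were DMSO-treated mutant yeast for no effect and medium wells lacking yeast for full effect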
NALP1 inh – inhibitors of NALP1 inflammasome in yeast | S. cerevisiae NALP1/ASC/caspase-1 growth, X-gal OD620, 72 h | inhibition, % at 10 µM | actives 0.61% (n = 280,000) | AID 2071; in the data active = inhibition mostly above about 24%, no sharp cut-off; inactive = mostly below about 32%
tim10-1 conf – tim10-1 yeast growth inhibition, confirmed | AID 463213 | S. cerevisiae tim10-1 ts strain growth, BacTiter-Glo, 24 h | actives 56% (n = 7,400) | shares compounds with tim10-1 inh | inhibition, % at 20 µM;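 active = inhibition of yeast growth at or above a set limit in either of two repeat tests at 20 µM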;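 also: tim10-1 mutant grown at permissive 25 °C to find synthetic lethal compounds; 0% = DMSO yeast wells and 100% = medium wells without yeast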
TIM10 conf – TIM10 yeast growth inhibition, confirmed. inhibition, % at 10 µM. shares compounds with TIM10 inh. S. cerevisiae tim10 strain growth, BacTiter-Glo luminescence, 24 h. AID 463215. actives 63% (n = 4,600);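 active = inhibition of yeast growth at or above a set limit in either of two replicates at 10 µM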;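 also: this counterscreen used the strain with wild-type TIM10; 0% = yeast with DMSO and 100% = medium wells lacking yeast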
tim23-1 confirm – tim23-1 yeast growth inhibition, confirmed. shares compounds with tim23-1 inh. S. cerevisiae tim23-1 growth, BacTiter-Glo luminescence, 24 h. inhibition, % at 20 µM. actives 83% (n = 4,400);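 active = inhibition above about 39% in either of two replicate wells at 20 µM, limit read from the data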;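 also: temperature-sensitive tim23-1 mutant grown at 25 °C; 0% = DMSO wells with yeast and 100% = medium wells without yeast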
Active calls of the source: *; x = no result shown.

SMILES	NLRP3 yeast inh	tim10-1 inh	TIM10 inh	tim23-1 inh	NALP1 inh	tim10-1 conf	TIM10 conf	tim23-1 confirm
COc1ccccc1-c1ccc(NC2CCCCC2)nn1	16.8	42.8*	28.5	51.9*	10.4	38.5*	x	41.5*
Cc1[nH]c2ccc(C(=O)N3CCN(c4ccccc4Cl)CC3)cc2c1C	8.4	57.4*	40.3*	50.7*	9.7	25.4	11.9	47.9*
O=C(N/N=C/c1cc(Cl)ccc1O)c1ccccc1Br	24.2	41.7*	53.7*	65.5*	-1.4	11.8	32.5*	59.2*
O=C(Nc1ncc2c(n1)-c1ccccc1CC2)c1cccc(Cl)c1	-4.6	48.9*	44.1*	40.1	2.8	42.9*	22.6	x
COC(=O)[C@H](C)NC(=O)Nc1cccc(Br)c1	18.4	-19.3	5.9	-7.5	20.5	x	x	x
CCCCCCC(=O)N/N=C/c1ccc(Br)cc1	6.4	50.5*	34.3	72.6*	23.3	32.6*	x	72.9*
COc1cc(C(=O)NNC(=S)NC(=O)c2ccc(F)cc2)cc(OC)c1OC	6.0	13.7	28.8	0.7	x	x	x	x
COc1ccc(N2C(=O)CC(Sc3ncn[nH]3)C2=O)c(OC)c1 (stereo not given)	14.7	9.9	24.3	5.3	33.7	x	x	x
CN(C)c1ccc(/C=C(\C#N)C(=O)NCc2ccco2)cc1	0.4	3.7	15.0	10.9	13.2	x	x	x
Cc1ccc2nc(SCc3ccc([N+](=O)[O-])cc3)[nH]c2c1	14.9	41.8*	55.4*	79.2*	-16.2	41.7*	23.7	79.2*
O=C1OC(c2ccc(F)cc2)=N/C1=C\C=C/c1ccccc1	7.1	50.4*	37.3	76.3*	-33.0	39.9*	x	-35.0
Cc1ccccc1C(=O)O/N=C(\N)c1ccccc1	23.3	54.6*	52.5*	56.6*	16.7	58.1*	49.5*	68.2*
CC(=O)/C(=N\Nc1ccccc1)Sc1cccc2cccnc12	2.0	15.2	13.2	26.6	19.0	x	x	x
CN(Cc1ccc(Cl)cc1)C(=O)COC(=O)c1ccc(-c2ccc(O)cc2)cc1	14.8	-2.7	-6.3	-6.8	x	x	x	x
CN1CCN(C(=S)Nc2cc(S(=O)(=O)N3CCOCC3)ccc2Cl)CC1	0.0	15.1	-5.8	15.0	15.2	x	x	x
O=C(N/N=C/c1ccccc1O)NC12CC3CC(CC(C3)C1)C2	14.0	44.4*	28.8	71.3*	12.1	36.5*	x	67.8*
NS(=O)(=O)c1ccc(N=Nc2ccc(O)c3ncccc23)cc1	37.4	18.7	6.4	29.8	-44.3	x	x	x
COc1ccc(/C=C\C(=O)c2c(O)ccc3c(C)cc(=O)oc23)cc1	15.5	51.8*	37.3	53.3*	41.0	36.3*	x	51.0*
CCOC(=O)C(C(=O)OCC)C(C(=O)OCC)N1CCOCC1 (stereo not given)	12.1	62.7*	68.0*	56.8*	101.4*	60.4*	71.0*	59.0*
O=C(/C=C/c1ccco1)NC(=S)Nc1ccccc1N1CCOCC1	15.8	50.0*	42.9*	55.5*	19.6	26.8	50.7*	48.3*
COc1ccc(C(=O)NC2CC2)cc1OC1CCN(Cc2ccc(F)cc2F)CC1	11.8	-1.3	8.4	8.2	14.5	x	x	x
Cc1cc2n(n1)C(c1c[nH]c3ccccc13)Nc1ccccc1-2 (stereo not given)	19.2	60.2*	40.1*	70.5*	37.4	33.6*	33.2*	-23.1
CCC(C)(C)C1CCc2[nH]nc(C(=O)NC3CCCC3)c2C1 (stereo not given)	11.5	41.7*	38.9	59.2*	x	34.6*	x	57.0*
Nc1cc(Cl)nc(N/N=C/c2c(O)ccc3ccccc23)n1	46.4	49.8*	44.5*	66.1*	28.8	38.3*	-9.2	70.0*
CCN(CC)CCN(C(=O)c1ccc2c(c1)CCCC2)c1nc2cc(OC)c(OC)cc2s1	28.0	61.1*	49.4*	65.8*	15.3	39.9*	46.4*	61.3*
COc1ccc(Nc2c(-c3ccc(C)cc3)nc3cnccn23)cc1	7.5	13.7	9.6	35.4	2.7	x	x	x
OC[C@@H]1[C@@H](c2ccc(F)cc2)C(c2ccccc2)=NN1c1ccccc1	x	15.8	18.4	45.8	x	x	x	x
